The text below walks through data of PubChem BioAssay (NCATS).

Unmarked numbers belong to inactive results. Activity calls are given as the source filed them. Calls come from the whole dose curve; as a rule, active = well fitted inhibition curve with a large enough effect; inconclusive = small, poorly fitted or top-dose-only effect; inactive = flat fitted curve, though single readings scatter.
Potency is the fitted concentration of half-maximal effect.

Sequence of ATP-dependent DNA helicase Q1 (Homo sapiens) (P46063 whole entry, looked up): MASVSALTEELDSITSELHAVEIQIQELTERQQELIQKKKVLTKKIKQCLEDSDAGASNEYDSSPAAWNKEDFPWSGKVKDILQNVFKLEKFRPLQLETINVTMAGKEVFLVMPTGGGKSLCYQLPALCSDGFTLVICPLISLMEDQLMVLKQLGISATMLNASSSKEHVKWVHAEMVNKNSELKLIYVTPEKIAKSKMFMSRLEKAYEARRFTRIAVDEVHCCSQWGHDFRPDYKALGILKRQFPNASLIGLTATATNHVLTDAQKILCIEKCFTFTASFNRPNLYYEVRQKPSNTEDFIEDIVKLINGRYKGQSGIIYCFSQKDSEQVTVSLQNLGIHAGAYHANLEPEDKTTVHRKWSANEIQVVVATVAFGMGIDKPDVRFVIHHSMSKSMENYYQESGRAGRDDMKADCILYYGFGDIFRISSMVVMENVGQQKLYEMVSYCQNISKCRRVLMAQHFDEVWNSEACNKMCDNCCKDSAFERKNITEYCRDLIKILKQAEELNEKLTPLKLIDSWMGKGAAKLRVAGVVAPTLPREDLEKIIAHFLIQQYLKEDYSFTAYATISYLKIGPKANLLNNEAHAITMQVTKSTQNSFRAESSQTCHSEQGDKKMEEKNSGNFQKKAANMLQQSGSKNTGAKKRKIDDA

The experiment addresses ATP-dependent DNA helicase Q1 (Homo sapiens) (UniProt P46063). In words: qHTS Validation Assay for Inhibitors of RecQ-Like Dna Helicase 1 (RECQ1) (AID 2353). The note with it: recombinant RECQ1 helicase DNA unwinding assay; series mostly up to 25.6 µM; activity change, negative = inhibition: at the top concentration. From the text: Survival of cells and the faithful propagation of the genome depend on elaborate mechanisms of detecting and repairing DNA damage. Treatment of advanced cancer relies on radiation therapy or chemotherapy, which kill cancer cells by causing extensive DNA damage. It is often found, that cancer cells develop resistance to therapy through enhanced activity of DNA repair functions; this has led to an increased interest in developing drugs that interfere with DNA repair, which could sensitize cancer cells to conventional therapy.
This validation qHTS assay pertains to human RECQ1, which is important in resolving abnormal DNA structures formed during replication or homologous recombination. Shutting down the expression of RECQ1 leads to chromosomal instability and higher radiation sensitivity in cultured cells.
The validation assay was a fluorescence quenching based kinetic qHTS for RECQ1 Helicase DNA unwinding. The activity was measured as ATP-dependent separation of a 20-bp DNA duplex extended by 30-nt single-stranded tails (forked duplex). The forked DNA substrate was tagged with rhodamine fluorophore (carboxytetramethyl rhodamine, TAMRA) and BHQ-2 (Black Hole Quencher 2) dark quencher. Strand separation results in an increase in the fluorescence of TAMRA (excitation 525 nm, emission 598 nm). This substrate construct operates in a red-shifted region where very few compound library members have been noted to fluoresce (PubChem AIDs 593 and 594). An additional feature of the assay is the inclusion of 2.5 ug/ml poly (dIdC), to reduce interference by compounds such as DNA intercalators, a major source of false inhibitors.
Opher Gileadi, Structural Genomics Consortium, University of Oxford
Screening Center PI: Austin, C.P.
Screening Center: NIH Chemical Genomics Center [NCGC]
Three uL of reaction buffer (25 mM Tris-HCl (pH 8.0), 5 mM NaCl, 2 mM MgCl2, 1mM DTT, 0.01% Tween- 20, and 2.5 ug/ml poly(dI-dC), including enzyme (50 nM RECQ1T1), were dispensed into a 1536-well Greiner black assay plate via solenoid-valve based nanoliter dispensers. Compounds (23 nl each in columns 5-48) and control (23 nl each in column 2 as dose-response) were transferred via a Kalypsys pintool equipped with a 1536-pin array. The plates were incubated for 15 min at room temperature, and then 1 ul of substrates (200 nM DNA and 2 mM ATP, final concentrations) was added to start the reaction. The plate was transferred into a ViewLux high-throughput CCD imager where the reaction progress was measured in a discontinuous kinetic mode (two reads spaced 2 hours apart, with intermediate room temperature incubation of the covered assay plate) by using standard red-fluorescence optics (excitation filter 525 nm, emission filter 598 nm). Enzyme-free and vehicle (DMSO) controls were included for signal normalization.
(In qHTS, concentration-response curves come from the screen itself.)
For the compound `CC(C)(C)NCC(O)COc1cccc2[nH]c(=O)[nH]c12` (stereo not given), the “activity change, negative = inhibition” value is 3.44%. Take `Cc1ccc([N+](=O)[O-])cc1S(=O)(=O)N(C)C`: the Potency result is “inactive”. Regarding `NC(N)=[N+]1CCc2ccccc2C1`, the “activity change, negative = inhibition” value is -8.67%. Consider `CCCCOC(=O)NS(=O)(=O)c1sc(CC(C)C)cc1-c1ccc(Cn2c(CC)nc3c(C)cc(C)nc32)cc1`, for which the “activity change, negative = inhibition” value was -16.8%.

`COC(=O)[C@H](NC(=O)c1cc(-c2ccccc2)nc2ccccc12)c1ccccc1`: the “activity change, negative = inhibition” value is -13.9%. Consider `NC(=O)c1ccccc1`, for which the “activity change, negative = inhibition” value was 110%. Regarding `NCCCCN=C(N)N`, the “activity change, negative = inhibition” value was -2.62%. In the case of `C=CCN1CCc2cc(O)c(O)cc2C(c2ccccc2)C1` (stereo not given), the “activity change, negative = inhibition” value was 1.96%. For `CC(=O)[C@H]1CCC2C3CC=C4C[C@@H](OS(=O)(=O)O)CC[C@]4(C)C3CC[C@@]21C` (stereo not given in full), the “activity change, negative = inhibition” value was 1.18%. On to `Cc1nc(N=Nc2cc(S(=O)(=O)O)c3cc([N+](=O)[O-])cc(S(=O)(=O)O)c3c2)c(COP(=O)(O)O)c(C=O)c1O`, for which the Potency is 11.2 µM (active). With `CCn1c(=O)[nH]c2cc(Cl)c(Cl)cc21`, the “activity change, negative = inhibition” value is 1.79%. In the case of `NC(=Nc1ccccc1)NC(=O)c1nc(Cl)c(N)nc1N`, the “activity change, negative = inhibition” value is 38.1%. Still for that read-out and setting: under `Fc1ccc(CN(C2=NCCN2)c2c(Cl)cccc2Cl)cc1` stands -8.24%; under `CCCCCC[C@@H]([C@@H](C)O)n1cnc2c(N)ncnc21`, 3.2%; under `O=c1onc2n1-c1cc(Br)ccc1OC2`, -0.0776%. In the case of `CCCc1c(-c2ccc(O)cc2)nn(-c2ccc(O)cc2)c1-c1ccc(O)cc1`, the “activity change, negative = inhibition” value was -6.92%. Same read-out and setting: with `NC1C=CC=C(C(=O)O)C1` (stereo not given) the figure was -4.66%; with `O=c1cc(O)cc(/C=C/c2ccc(O)c(O)c2)o1`, -7.01%; with `CC1C(=O)N(C)C(=O)c2nc[nH]c21` (stereo not given), 2.05%.

For `Cn1c(=O)c2c(nc(/C=C/c3cccc(Cl)c3)n2C)n(C)c1=O`, the “activity change, negative = inhibition” value was -5.19%. With `CN1CCCC1CCOC(C)(c1ccccc1)c1ccc(Cl)cc1` (stereo not given), the “activity change, negative = inhibition” value is -7.32%. For the compound `CNc1cc(NS(=O)(=O)c2ccc(N)cc2)nc(NC)n1`, the “activity change, negative = inhibition” value is 0.894%. Turning to `CCCOC(=O)c1c(-c2ccccc2)nc(CC)c(C(=O)SCC)c1CCC`, the “activity change, negative = inhibition” value was -10.6%.

With `COc1ccc2c(c1)CCC1C2CC[C@@]2(C)C1CC[C@@H]2NCCCCCCN1C(=O)C=CC1=O` (stereo not given in full), the “activity change, negative = inhibition” value was -3.16%. The same measure, in the same setting: with `CCCCCCCCCCCCCCC[C@H](O)[C@H](N)CO` the figure was -14%; with `Cn1cc(C(F)(F)F)nc1-c1ccc(OCC(O)CNCCOc2ccc(O)c(C(N)=O)c2)cc1` (stereo not given), 2.27%; with `Cc1cccc(C2CN(C)CCc3c2cc(O)c(O)c3Cl)c1` (stereo not given), 2.5%.

As for `O=C1Cc2c([nH]c3ccc(Br)cc23)-c2ccccc2N1`, the “activity change, negative = inhibition” value is -3.53%.

As to `CCC1(O)CC2CN(CCc3c([nH]c4ccccc34)[C@@](C(=O)OC)(c3cc4c(cc3OC)N(C)C3[C@]45CCN4CC=C[C@@](CC)([C@@H](OC(C)=O)[C@]3(O)C(=O)OC)[C@H]45)C2)C1` (stereo not given in full), the “activity change, negative = inhibition” value was -19.1%. As to `CC(C)(CO)Cc1cc(C(C)(C)C)c(O)c(C(C)(C)C)c1`, the “activity change, negative = inhibition” value is -8.8%. Regarding `NC(=O)c1cc[n+](CC2=C(C(=O)O)N3C(=O)[C@@H](NC(=O)[C@@H](c4ccccc4)S(=O)(=O)[O-])[C@H]3SC2)cc1`, the “activity change, negative = inhibition” value was 2.21%. In the case of `c1ccc2nc(C3=NCCN3)ccc2c1`, the “activity change, negative = inhibition” value was 2.92%.

With `CNC(=O)c1cc2c(cn1)[nH]c1ccccc12`, the “activity change, negative = inhibition” value was 4.51%. For `CSC(N)=NCCC[C@H](N)C(=O)O`, the “activity change, negative = inhibition” value is -2.89%. Regarding `CCCc1c(OCCCOc2ccc(OCC(=O)O)cc2)ccc(C(C)=O)c1O`, the “activity change, negative = inhibition” value is -9.67%. Consider `O=C(O)/C=C/c1cnc[nH]1`, for which the “activity change, negative = inhibition” value is -2.13%. Same read-out and setting: with `COCc1nc2c([nH]1)c(=O)n(C)c(=O)n2CC(C)C` the figure was 3.08%; with `NCCNS(=O)(=O)c1cccc2c(Cl)cccc12`, 3.17%; with `[Li+]`, 1.4%.

Turning to `CCCCCCN(CCCCCC)C(=O)Cc1c(-c2ccc(F)cc2)[nH]c2ccccc12`, the “activity change, negative = inhibition” value was -20.2%.
